Data reported in PubChem BioAssay AID1159580 (chemical genetic matrix, 2015).
Several values for one entry are separate records, joined by “and”; a condition that tells them apart may be missing. Equal entries are not always repeated. Out of some 5,500 compounds screened, about 2,000 (36%) were called active. Inconclusive results (about 18%) are left out. No stated cut-off is given here; in the data, active means normalized growth mostly below about 0.91 (no sharp cut-off); inconclusive means no clear call, values can overlap the other calls; inactive means mostly above about 0.92. The list shows a part of the results.

Experiment: chemical genetic growth profiling, strain panel (AID 1159580);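 further: tested at 20 µM; growth read once vehicle control cultures reached saturation at 30 °C; 1 = growth at the plate median or of vehicle wells; lower values mean less growth of the strain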
Conditions: S. cerevisiae deletion strains, growth OD

Measured: normalized growth

C[C@@H]1O[C@@H](O[C@H]2[C@@H](Oc3cc(O)c4c(c3)O[C@H](c3ccc(O)cc3)CC4=O)O[C@H](CO)[C@@H](O)[C@@H]2O)[C@H](O)[C@H](O)[C@H]1O
inactive: locus YAL013W, strain DEP1, hits give low values 1 | locus YAL021C, strain ccr4, hits give low values 0.969 | locus YAL026C, strain drs2, hits give low values 0.977 | locus YAL030W, strain snc1, hits give low values 0.956 | locus YBL061C, strain skt5, hits give low values 0.96 | locus YBR009C, strain hhf1, hits give low values 0.971 | locus YBR021W, strain FUR4, hits give low values 1.02 | locus YBR023C, strain chs3, hits give low values 0.978 | locus YBR171W, strain sec66, hits give low values 0.977 | locus YBR229C, strain ROT2, hits give low values 0.956 | locus YBR231C, strain swc5, hits give low values 0.97 | locus YBR279W, strain paf1, hits give low values 0.975 | locus YCL011C, strain gbp2, hits give low values 0.957 | locus YCL016C, strain dcc1, hits give low values 0.972 | locus YCL029C, strain bik1, hits give low values 0.991 | locus YCL061C, strain MRC1, hits give low values 0.985 | locus YCL069W, strain vba3, hits give low values 0.97 | locus YCR088W, strain abp1, hits give low values 0.979 | locus YDL005C, strain med2, hits give low values 0.967 | locus YDL035C, strain GPR1, hits give low values 0.996 | locus YDL040C, strain nat1, hits give low values 0.981 | locus YDL074C, strain BRE1, hits give low values 0.975 | locus YDL101C, strain DUN1, hits give low values 0.977 | locus YDL134C, strain PPH21, hits give low values 0.956 | locus YDL185W, strain tfp1, hits give low values 0.992 | locus YDL192W, strain arf1, hits give low values 0.995 | locus YDR001C, strain nth1, hits give low values 0.954 | locus YDR069C, strain doa4, hits give low values 0.97 | locus YDR101C, strain arx1, hits give low values 0.997 | locus YDR137W, strain rgp1, hits give low values 0.983 | locus YDR150W, strain NUM1, hits give low values 0.977 | locus YDR159W, strain sac3, hits give low values 0.978 | locus YDR162C, strain NBP2, hits give low values 0.992 | locus YDR195W, strain ref2 0.956 | locus YDR297W, strain sur2, hits give low values 0.984 | locus YDR318W, strain mcm21, hits give low values 0.994 | locus YDR334W, strain swr1, hits give low values 0.942 | locus YDR335W, strain msn5, hits give low values 0.969 | locus YDR388W, hits give low values 1 | locus YDR392W, strain spt3, hits give low values 0.934 | locus YDR502C, strain sam2, hits give low values 1 | locus YEL003W, strain gim4, hits give low values 0.967 | locus YEL037C, strain rad23, hits give low values 0.966 | locus YEL061C, strain CIN8 (second series), hits give low values 0.964 | locus YEL061C, strain CIN8, hits give low values 1 | locus YER015W, strain faa2, hits give low values 0.959 | locus YER016W, strain bim1, hits give low values 0.971 | locus YER110C, hits give low values 0.986 | locus YER111C, strain swi4, hits give low values 0.983 | locus YER155C, strain BEM2 (second series), hits give low values 0.972 | locus YER155C, strain BEM2, hits give low values 1.01 | locus YER167W, strain BCK2, hits give low values 1 | locus YFR010W, strain ubp6, hits give low values 0.954 | locus YGL078C, strain dbp3, hits give low values 0.991 | locus YGL086W, strain mad1, hits give low values 0.998 | locus YGL167C, strain pmr1, hits give low values 0.977 | locus YGL173C, strain kem1, hits give low values 0.946 | locus YGL227W, strain vid30, hits give low values 0.975 | locus YGL240W, strain doc1, hits give low values 0.991 | locus YGL248W, strain PDE1, hits give low values 0.979 | locus YGL253W, strain hxk2, hits give low values 0.977 | locus YGR078C, strain PAC10, hits give low values 0.987 | locus YGR135W, strain pre9, hits give low values 1 | locus YGR229C, strain SMI1, hits give low values 0.987 | locus YGR252W, strain gcn5, hits give low values 0.991 | locus YHR013C, strain ard1, hits give low values 0.943 | locus YHR027C, strain rpn1, hits give low values 0.959 | locus YHR030C, strain SLT2, hits give low values 0.99 and 1 | locus YHR079C, strain IRE1 (second series), hits give low values 0.999 | locus YHR079C, strain IRE1, hits give low values 0.989 | locus YHR094C, strain hxt1, hits give low values 0.996 | locus YHR129C, strain ARP1, hits give low values 0.993 | locus YHR142W, strain chs7, hits give low values 0.921 | locus YHR200W, strain rpn10, hits give low values 1 | locus YIL066C, strain RNR3, hits give low values 0.976 | locus YIL073C, strain SPO22, hits give low values 0.946 | locus YIL125W, strain kgd1, hits give low values 0.999 | locus YIR030C, strain dcg1, hits give low values 0.986 | locus YJL092W, strain hpr5, hits give low values 0.967 | locus YJL095W, strain BCK1 (second series), hits give low values 0.968 | locus YJL095W, strain BCK1, hits give low values 0.998 and 1 | locus YJL115W, strain asf1, hits give low values 0.938 | locus YJL129C, strain trk1, hits give low values 0.939 | locus YJL134W, strain LCB3, hits give low values 0.985 | locus YJL154C, strain vps35, hits give low values 0.961 | locus YJL164C, strain tpk1, hits give low values 0.98 | locus YJL166W, strain qcr8, hits give low values 0.977 | locus YJL168C, strain set2, hits give low values 1 | locus YJL187C, strain SWE1 (second series), hits give low values 0.968 | locus YJL187C, strain SWE1, hits give low values 0.974 | locus YJR043C, strain POL32, hits give low values 0.995 | locus YJR066W, strain TOR1, hits give low values 0.926
